This passage reports z-score results from PubChem BioAssay.

The source made the active and inactive calls.

Test [1] is described as follows: A549 cell viability effects, profiling panel, calcein-AM fluorescence, 48 h, basal (AID 1162). Particulars: higher = more signal.
Test [2] in a line: adipocyte viability effects, profiling panel, cell-based, 3T3-L1 adipocytes, calcein-AM fluorescence, 48 h, basal (AID 1163). As to conditions: 3T3-L1 adipocytes viability, higher = more signal.
The nature of test [3]: HepG2 cell viability effects, profiling panel, calcein-AM fluorescence, 48 h, basal (AID 1164). Particulars: higher = more signal.
The nature of test [4]: MM1S cell viability effects, profiling panel, calcein-AM fluorescence, 48 h, basal (AID 1165).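 Note: viability of MM1S multiple myeloma cells under basal unstimulated conditions.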 Particulars: higher = more signal.
Test [5] is described as follows: basal RPMI8226 viability, no added stimulus, profiling panel, cell-based, calcein-AM fluorescence, 48 h, PK04 Diversity Set (AID 1166).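 Note: cells grown under basal conditions without added stimulus.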 As to conditions: RPMI8226 myeloma viability, higher = more signal.
A short description of test [6]: basal HepG2 mitochondrial membrane potential changes, profiling panel, cell-based, JC-1 fluorescence, 24 h, 100 nL compound (AID 1167). As to conditions: higher = more signal.
Test [7] can be described thus: basal 3T3-L1 adipocyte mitochondrial potential changes, profiling panel, cell-based, JC-1 fluorescence, 3T3-L1 adipocytes, 24 h, 100 nL compound (AID 1168). As to conditions: JC-1 mitochondrial fluorescence, higher = more signal, called active from +8 up or from −8 down.
Test [8] can be described thus: basal RPMI8226 mitochondrial membrane potential changes, profiling panel, cell-based, JC-1 fluorescence, 24 h, 100 nL compound (AID 1169). Particulars: RPMI8226 myeloma, JC-1 mitochondrial potential fluorescence, higher = more signal.
A short description of test [9]: basal MM1S mitochondrial membrane potential changes, profiling panel, cell-based, JC-1 fluorescence, 24 h, 100 nL compound (AID 1170). Particulars: higher = more signal.
A short description of test [10]: A549 lung cancer cell viability effects, profiling panel, resazurin fluorescence, 24 h, PK04 Diversity Set (AID 1171). Particulars: higher = more signal, called active from +8 up or from −8 down. (Resazurin is reduced to fluorescent resorufin, in cell work by metabolically active cells.)
Note: test concentration not given here.

In the case of `CO[C@H]1O[C@H](CO)[C@@H](OC(=O)Nc2ccc(Br)cc2)[C@@H]2OC(=O)[C@H](Cc3cccc(Br)c3)C/C=C/C[C@@H](Cc3cccc(Br)c3)C(=O)O[C@@H]12`, the z-score in [1] was 0.193; in test [2], 0.461; in test [3] it was 0.31; in [4] it was -1.37; in test [5], -0.228; in test [6], -0.741. Moreover, the z-score was 1.78 (inactive) in [7], -0.209 in [8], -0.456 in [9] and -2.1 (inactive) in test [10].

`COC(=O)[C@@]1(Cc2ccccc2)[C@H]2c3cc(C(=O)N4CCCC4)n(Cc4c(CO)[nH]cc(C)c4=O)c3C[C@H]2CN1C(=O)c1ccccc1`: the z-score in [1] is -1.45; in test [2], -0.412; in test [3], -0.844; in test [4], -0.662; in test [5] it was -2.04; in test [6] it was -0.401. The z-score was -0.276 (inactive) in test [7], -0.797 in [8], -0.444 in test [9] and 0.739 (inactive) in [10].

With `CC(C)OC(=O)C=C1C[C@@H](c2cccc(Cl)c2)O[C@@H](c2cccc(Cl)c2)O1`, the z-score in [1] is -1.2; in test [2], -0.0201; in [3], -0.822; in test [4], -1.97; in [5], -0.66; in test [6], -0.46. Besides, the z-score in test [7] was 0.843 (inactive); in [8], 0.0432; in test [9], -1.51; in [10], 0.146 (inactive).

On to `COC(=O)[C@@]1(Cc2ccc(OC)cc2)[C@H]2c3cc(C(=O)N(C)C)n(Cc4ccc(C(F)(F)F)nc4)c3C[C@H]2CN1C(=O)c1ccccc1`, for which the z-score in test [1] is 0.212; in [2], -0.624; in test [3] it was 0.106; in test [4], -0.589; in [5] it was -0.782; in [6], 0.117. For the same compound, the z-score in test [7] is -0.29 (inactive); in test [8], 0.0192; in test [9], -1.03; in [10], 0.248 (inactive).

With `O=C1C2C=CC(C(O)C=Cc3ccc([N+](=O)[O-])cc3)N(n3cnnc3)C2C(=O)N1Cc1ccccc1` (stereo not given), the z-score in test [1] was -0.915; in [2], 0.0646; in [3] it was -0.129; in test [4], -0.232; in [5] it was -1.03; in test [6] it was -1.07. Also, the z-score in [7] was -0.566 (inactive); in [8], 0.646; in test [9], -0.178; in test [10], 0.367 (inactive).

On to `O=C(NC1CC1)[C@@H]1c2ccccc2C(=O)N(C2Cc3ccccc3C2)[C@H]1c1ccc(CO)cc1`, for which the z-score in test [1] is 0.201; in [2], 0.526; in test [3], 0.116; in [4], 0.62; in [5] it was -0.987; in [6], 2.96. For the same compound, the z-score in test [7] was 0.832 (inactive); in test [8], 0.0519; in test [9] it was 0.339; in [10], 0.888 (inactive).

As to `CN1C(=O)C2C=CC(C(O)c3ccc(F)cc3)N(N(c3ccccc3)c3ccccc3)C2C1=O` (stereo not given), the z-score in [1] is -0.631; in test [2], -2.01; in test [3], 0.153; in test [4], 0.0431; in test [5], -0.462; in test [6] it was -1.03. The z-score in [7] is -0.802 (inactive); in test [8], 0.399; in test [9] it was -1.03; in [10], -0.867 (inactive).

Regarding `O=C1NC(=O)C2C1C=CC(C(O)C1CC=CCC1)N2Nc1ccccn1` (stereo not given), the z-score is -0.905 in test [1]; -0.635 in test [2]; 1.06 in test [3]; 0.0581 in test [4]; -0.362 in test [5]; -0.265 in test [6]. For the same compound, the z-score is -0.147 (inactive) in test [7], -0.074 in [8], -0.642 in test [9] and -1.44 (inactive) in test [10].

Consider `CS(=O)(=O)CCOC(=O)C1=CC(CCCO)=CC(c2ccc(CN3CCCC3)cc2)N(Cc2cccc(OC(F)(F)F)c2)C=C1C(=O)OCCS(C)(=O)=O` (stereo not given), for which the z-score is 0.75 in [1]; 0.309 in [2]; 1.81 in test [3]; -1.46 in [4]; -0.697 in test [5]; 3.78 in test [6]. Besides, the z-score was -0.168 (inactive) in test [7], -0.661 in test [8], -0.935 in test [9] and 0.516 (inactive) in test [10].

In the case of `CC(C)=CCCC(C)=CC(O)C1C=CC2C(=O)N(c3ccccc3)C(=O)C2N1Nc1ccc(C(C)C)cc1` (stereo not given), the z-score was -1.27 in test [1]; -0.276 in test [2]; -0.964 in [3]; 0.105 in test [4]; -0.589 in test [5]; -1.09 in test [6]. Moreover, the z-score in test [7] is -0.696 (inactive); in test [8] it was 0.465; in test [9], 1.06; in test [10], 0.38 (inactive).

Consider `COc1ccccc1CN1C(=O)c2ccccc2[C@@H](C(=O)NCc2ccccc2)[C@@H]1c1ccc(CO)cc1`, for which the z-score in test [1] was 1.2; in test [2], 0.448; in test [3], 0.292; in [4], -0.881; in [5], 0.47; in test [6], 2.08. In addition, the z-score in test [7] is 0.819 (inactive); in test [8], -0.288; in test [9] it was 0.544; in test [10], 0.832 (inactive).

Consider `CC(C)NC(=O)[C@@]1(Cc2ccccc2I)c2ccccc2C(=O)N(Cc2ccccc2Cl)[C@H]1c1ccc(CO)cc1`, for which the z-score in [1] is -0.271; in [2], 0.0063; in test [3], 0.768; in [4] it was -1.59; in test [5], -2.03; in [6] it was -0.274. Also, the z-score in [7] was 0.131 (inactive); in test [8], 0.0101; in test [9] it was -0.756; in test [10] it was 0.0211 (inactive).

In the case of `CCCCN1CC=CC23O[C@@H]4/C=C\CCCOC(=O)C4[C@H]2C(=O)N(CCCCCO)[C@@H]3C1=O` (stereo not given in full), the z-score in test [1] was -0.234; in [2], 1.14; in test [3] it was -0.195; in test [4], 1.46; in test [5] it was 0.0001; in test [6], -0.327. Further, the z-score in [7] is 0.783 (inactive); in test [8] it was 0.163; in test [9], -0.0801; in test [10], 0.356 (inactive).

For the compound `C=CCNC(=O)[C@H]1[C@@H]2C(=O)O[C@@H](c3ccccc3)[C@@H](c3ccccc3)N2[C@@H](c2ccc(OCCO)cc2)[C@]12C(=O)Nc1ccc(C#CCC(C(=O)OC)C(=O)OC)cc12`, the z-score in test [1] is -0.505; in test [2] it was 0.208; in test [3], 0.349; in [4], -1.46; in test [5], -3.36; in [6], -0.232. Also, the z-score in test [7] is 0.97 (inactive); in test [8], -0.817; in [9], -1.12; in test [10] it was 0.149 (inactive).

On to `O=C1NC(=O)C2C1C=CC(C(O)C=Cc1ccc([N+](=O)[O-])cc1)N2Nc1ccc(Cl)cc1Cl` (stereo not given), for which the z-score in test [1] is -0.352; in [2], -0.122; in test [3], -0.3; in test [4] it was -1.47; in test [5], -1.4; in [6] it was -0.5. The z-score is -0.726 (inactive) in [7], -1.02 in test [8], -0.873 in test [9] and -0.428 (inactive) in test [10].

Regarding `COCCCNC(=O)[C@@H]1c2ccccc2C(=O)N(Cc2ccccc2)[C@H]1c1ccc(CO)cc1`, the z-score was 0.273 in test [1]; 0.803 in [2]; 0.601 in [3]; 0.239 in test [4]; 0.437 in test [5]; 1.1 in test [6]. Moreover, the z-score in test [7] is -0.0918 (inactive); in [8], 0.163; in test [9], 0.282; in test [10], 0.45 (inactive).
